Results as given in the supplement of paper PMC10849652.
The full data set covers some 7,900 targets. This sample favours those with a hit. About 0.6% of all pairs of compound and target were hits. Unmarked numbers belong to inactive results.

Legend:
Assay in all cases: log2 fold change, soluble protein after heating vs DMSO (PISA); higher = thermal stabilisation; K562 cells, 10 uM, 30 min; active = over 0.2 and 3.5 SD of the protein, either way, in both replicates (recomputed)
[1] = compound: CN1CCN(CCOc2cc(OC3CCOCC3)c3c(Nc4c(Cl)ccc5c4OCO5)ncnc3c2)CC1 [saracatinib]
Procedure, shortened: (§1)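 K562 cells at 2×10^6 cells/mL were treated with 10 μM compound for 30 min. Aliquots were heated for 3 min across 48°C-58°C, pooled, and extracted in PBS with 0.5% NP-40 at 4°C; soluble protein was the supernatant after 21,000xg for 90 min. Soluble protein was quantified by TMTpro 16plex LC-MS/MS with channel sums equalised, and reported as log2 fold change in thermal stability against DMSO controls, with values from duplicates.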

[2] = compound: CN1CCN(c2nc(C3=C(c4c[nH]c5ccccc45)C(=O)NC3=O)c3ccccc3n2)CC1 [sotrastaurin]
Procedure, shortened: as §1

[3] = compound: CN1CC[C@H](c2c(O)cc(O)c3c(=O)cc(-c4ccccc4Cl)oc23)[C@H](O)C1 [alvocidib]
Procedure, shortened: as §1

[4] = compound: CN1CCc2c(c3ccccc3n2Cc2ccc(C(=O)NO)cc2)C1 [Tubastatin A]
Procedure, shortened: as §1

[5] = compound: CNC(=O)C1=CC=CC=C1NC2=NC(=NC=C2Cl)NC3=C(C=C(C=C3)N4CCOCC4)OC
Procedure, shortened: as §1

[6] = compound: CNC(=O)c1ccc(Nc2ncc(C(F)(F)F)c(NCc3nccnc3N(C)S(C)(=O)=O)n2)cc1 [defactinib]
Procedure, shortened: as §1

[7] = compound: CNCc1ccc(-c2[nH]c3cc(F)cc4c3c2CCNC4=O)cc1 [rucaparib]
Procedure, shortened: as §1

[8] = compound: CNc1nc(-c2ccc3c(N)n[nH]c3c2)cc(N2C[C@@H](C(=O)NC3CCCCC3)CC[C@H]2C)n1
Procedure, shortened: as §1

[9] = compound: COC(=O)N[C@@H](C)CNc1nccc(-c2cn(C(C)C)nc2-c2cc(Cl)cc(NS(C)(=O)=O)c2F)n1 [encorafenib]
Procedure, shortened: as §1

[10] = compound: COC(=O)[C@H](CCSC)NC(=O)C1=C(C=C(C=C1)NC[C@H](CS)N)C2=CC=CC=C2
Procedure, shortened: as §1

Chain of UniProt O95232 (O95232 whole entry, looked up): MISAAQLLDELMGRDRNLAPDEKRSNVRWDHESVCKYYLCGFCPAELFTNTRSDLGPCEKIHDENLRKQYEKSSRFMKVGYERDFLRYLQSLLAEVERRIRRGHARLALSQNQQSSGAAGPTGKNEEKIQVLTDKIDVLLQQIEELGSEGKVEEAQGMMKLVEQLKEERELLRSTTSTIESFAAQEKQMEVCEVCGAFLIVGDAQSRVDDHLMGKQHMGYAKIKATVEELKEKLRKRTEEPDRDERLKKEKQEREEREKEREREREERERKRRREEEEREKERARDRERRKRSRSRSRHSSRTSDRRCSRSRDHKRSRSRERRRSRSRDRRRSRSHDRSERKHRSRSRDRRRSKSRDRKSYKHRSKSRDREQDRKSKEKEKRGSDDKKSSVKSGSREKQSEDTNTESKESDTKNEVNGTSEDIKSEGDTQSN
Chain of UniProt Q96GA3 (Q96GA3 whole entry, looked up): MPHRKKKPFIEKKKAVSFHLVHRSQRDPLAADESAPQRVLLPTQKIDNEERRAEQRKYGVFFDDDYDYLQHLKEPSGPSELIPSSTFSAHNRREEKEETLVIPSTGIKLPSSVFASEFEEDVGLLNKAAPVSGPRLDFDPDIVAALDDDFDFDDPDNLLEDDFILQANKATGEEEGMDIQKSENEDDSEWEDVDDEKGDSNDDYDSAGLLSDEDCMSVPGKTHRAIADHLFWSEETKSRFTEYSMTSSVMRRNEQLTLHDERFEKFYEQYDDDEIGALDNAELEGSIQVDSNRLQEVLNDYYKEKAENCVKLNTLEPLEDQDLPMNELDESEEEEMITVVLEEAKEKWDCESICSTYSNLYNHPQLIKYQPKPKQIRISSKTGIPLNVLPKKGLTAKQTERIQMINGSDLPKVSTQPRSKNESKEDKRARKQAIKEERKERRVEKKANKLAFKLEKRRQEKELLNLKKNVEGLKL
Chain of UniProt Q9H9P8 (Q9H9P8 whole entry, looked up): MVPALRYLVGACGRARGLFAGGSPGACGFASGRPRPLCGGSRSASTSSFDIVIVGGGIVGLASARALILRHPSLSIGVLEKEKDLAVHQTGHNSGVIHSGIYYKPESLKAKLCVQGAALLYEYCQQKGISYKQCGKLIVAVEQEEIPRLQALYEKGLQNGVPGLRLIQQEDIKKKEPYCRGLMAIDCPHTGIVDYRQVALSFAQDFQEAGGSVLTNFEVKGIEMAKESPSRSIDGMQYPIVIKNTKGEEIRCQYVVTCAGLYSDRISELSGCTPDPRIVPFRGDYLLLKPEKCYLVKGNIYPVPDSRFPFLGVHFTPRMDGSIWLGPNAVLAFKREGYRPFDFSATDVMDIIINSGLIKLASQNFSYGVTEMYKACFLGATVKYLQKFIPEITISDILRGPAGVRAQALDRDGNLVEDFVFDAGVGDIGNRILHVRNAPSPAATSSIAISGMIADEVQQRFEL
Chain of UniProt P20700 (P20700 whole entry, looked up): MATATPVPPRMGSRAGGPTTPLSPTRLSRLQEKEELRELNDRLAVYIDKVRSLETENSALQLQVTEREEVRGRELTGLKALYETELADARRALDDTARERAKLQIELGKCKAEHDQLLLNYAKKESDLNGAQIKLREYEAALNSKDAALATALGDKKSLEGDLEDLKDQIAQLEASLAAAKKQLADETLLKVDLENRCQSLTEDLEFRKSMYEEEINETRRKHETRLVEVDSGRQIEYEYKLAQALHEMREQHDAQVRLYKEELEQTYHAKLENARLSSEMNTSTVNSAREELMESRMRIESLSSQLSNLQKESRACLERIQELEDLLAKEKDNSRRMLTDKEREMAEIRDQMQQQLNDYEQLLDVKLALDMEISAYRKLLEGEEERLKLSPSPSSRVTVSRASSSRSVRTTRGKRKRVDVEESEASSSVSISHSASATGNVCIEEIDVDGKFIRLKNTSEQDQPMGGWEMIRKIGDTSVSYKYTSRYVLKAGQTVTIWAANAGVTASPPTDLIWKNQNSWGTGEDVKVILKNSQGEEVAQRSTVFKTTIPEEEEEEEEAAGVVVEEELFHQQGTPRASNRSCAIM
Chain of UniProt P18065 (P18065 whole entry, looked up): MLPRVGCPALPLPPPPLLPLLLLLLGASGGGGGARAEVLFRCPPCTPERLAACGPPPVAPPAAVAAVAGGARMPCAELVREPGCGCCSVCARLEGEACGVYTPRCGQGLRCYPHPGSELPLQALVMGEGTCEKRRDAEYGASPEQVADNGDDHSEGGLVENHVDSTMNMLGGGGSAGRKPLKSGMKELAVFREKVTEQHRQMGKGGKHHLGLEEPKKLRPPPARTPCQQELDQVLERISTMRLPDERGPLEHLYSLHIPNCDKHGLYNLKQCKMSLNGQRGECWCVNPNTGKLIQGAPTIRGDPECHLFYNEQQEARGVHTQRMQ
Chain of UniProt P51884 (P51884 whole entry, looked up): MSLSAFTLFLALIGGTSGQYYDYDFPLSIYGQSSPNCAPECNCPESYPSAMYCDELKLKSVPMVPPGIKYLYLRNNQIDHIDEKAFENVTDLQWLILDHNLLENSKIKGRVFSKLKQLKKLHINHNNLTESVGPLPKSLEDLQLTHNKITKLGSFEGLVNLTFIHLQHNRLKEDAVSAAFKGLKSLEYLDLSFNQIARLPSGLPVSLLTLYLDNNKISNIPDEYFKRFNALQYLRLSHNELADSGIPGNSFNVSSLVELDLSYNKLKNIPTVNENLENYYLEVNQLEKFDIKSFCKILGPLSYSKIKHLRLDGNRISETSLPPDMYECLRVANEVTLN
Chain of UniProt Q92615 (Q92615 whole entry, looked up): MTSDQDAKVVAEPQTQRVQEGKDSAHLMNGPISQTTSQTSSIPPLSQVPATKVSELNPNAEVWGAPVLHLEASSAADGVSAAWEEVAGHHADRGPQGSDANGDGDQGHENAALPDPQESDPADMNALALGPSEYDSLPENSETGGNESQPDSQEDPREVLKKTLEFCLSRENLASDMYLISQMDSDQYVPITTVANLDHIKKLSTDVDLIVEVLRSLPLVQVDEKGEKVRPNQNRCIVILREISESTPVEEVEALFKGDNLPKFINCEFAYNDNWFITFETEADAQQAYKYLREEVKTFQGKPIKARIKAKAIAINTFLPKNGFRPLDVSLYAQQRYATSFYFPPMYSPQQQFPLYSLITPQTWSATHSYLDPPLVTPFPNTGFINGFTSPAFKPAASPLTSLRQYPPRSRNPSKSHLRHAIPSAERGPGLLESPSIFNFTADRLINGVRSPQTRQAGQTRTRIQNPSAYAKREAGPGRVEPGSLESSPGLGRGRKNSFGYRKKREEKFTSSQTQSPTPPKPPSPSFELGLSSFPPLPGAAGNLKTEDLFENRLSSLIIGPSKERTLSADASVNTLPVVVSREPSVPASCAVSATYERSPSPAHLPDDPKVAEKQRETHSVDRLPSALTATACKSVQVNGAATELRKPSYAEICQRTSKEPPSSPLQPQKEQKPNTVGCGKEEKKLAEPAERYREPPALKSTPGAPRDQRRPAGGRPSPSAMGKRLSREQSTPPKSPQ
Chain of UniProt Q7Z4S6 (Q7Z4S6 whole entry, looked up): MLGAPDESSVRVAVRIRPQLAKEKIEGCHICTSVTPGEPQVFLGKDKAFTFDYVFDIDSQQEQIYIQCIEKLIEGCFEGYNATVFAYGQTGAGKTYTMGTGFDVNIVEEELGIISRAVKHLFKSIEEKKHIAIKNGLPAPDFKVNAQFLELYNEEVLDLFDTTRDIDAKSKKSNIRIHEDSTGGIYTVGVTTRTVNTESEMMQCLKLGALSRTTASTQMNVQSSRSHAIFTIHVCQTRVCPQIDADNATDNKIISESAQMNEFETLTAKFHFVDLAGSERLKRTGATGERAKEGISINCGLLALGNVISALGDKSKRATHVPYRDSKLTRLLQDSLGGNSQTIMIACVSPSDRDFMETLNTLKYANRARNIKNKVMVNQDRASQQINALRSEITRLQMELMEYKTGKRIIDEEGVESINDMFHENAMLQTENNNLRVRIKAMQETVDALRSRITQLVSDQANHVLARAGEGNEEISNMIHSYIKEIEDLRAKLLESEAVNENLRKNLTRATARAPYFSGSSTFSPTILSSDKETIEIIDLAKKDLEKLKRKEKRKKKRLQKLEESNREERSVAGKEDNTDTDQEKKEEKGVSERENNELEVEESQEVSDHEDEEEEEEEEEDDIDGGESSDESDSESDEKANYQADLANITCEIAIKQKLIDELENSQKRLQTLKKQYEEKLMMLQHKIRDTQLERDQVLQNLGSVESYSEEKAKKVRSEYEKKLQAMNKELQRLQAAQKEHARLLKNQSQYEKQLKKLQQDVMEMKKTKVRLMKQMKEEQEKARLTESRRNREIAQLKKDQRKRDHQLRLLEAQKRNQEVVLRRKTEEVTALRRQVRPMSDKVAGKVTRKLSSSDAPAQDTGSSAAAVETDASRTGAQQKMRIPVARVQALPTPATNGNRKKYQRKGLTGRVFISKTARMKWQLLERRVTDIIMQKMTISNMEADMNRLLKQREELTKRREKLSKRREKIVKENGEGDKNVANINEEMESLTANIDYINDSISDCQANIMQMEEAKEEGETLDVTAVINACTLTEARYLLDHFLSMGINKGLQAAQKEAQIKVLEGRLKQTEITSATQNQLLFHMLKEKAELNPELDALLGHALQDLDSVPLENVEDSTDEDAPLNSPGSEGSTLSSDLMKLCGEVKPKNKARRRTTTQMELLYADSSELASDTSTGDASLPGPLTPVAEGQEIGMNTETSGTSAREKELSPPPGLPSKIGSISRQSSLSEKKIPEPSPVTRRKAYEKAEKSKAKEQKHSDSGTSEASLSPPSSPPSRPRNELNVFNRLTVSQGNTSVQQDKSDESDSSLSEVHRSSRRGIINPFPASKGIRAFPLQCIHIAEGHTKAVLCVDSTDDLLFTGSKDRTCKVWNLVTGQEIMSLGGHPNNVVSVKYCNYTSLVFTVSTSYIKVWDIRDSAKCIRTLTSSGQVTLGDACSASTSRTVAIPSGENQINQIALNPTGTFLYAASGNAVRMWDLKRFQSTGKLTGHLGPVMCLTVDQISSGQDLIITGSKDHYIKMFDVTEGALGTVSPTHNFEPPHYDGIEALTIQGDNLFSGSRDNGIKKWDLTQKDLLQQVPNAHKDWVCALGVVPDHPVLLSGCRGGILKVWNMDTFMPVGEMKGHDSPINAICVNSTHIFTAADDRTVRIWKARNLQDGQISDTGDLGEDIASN

Target	log2 fold change [1]	log2 fold change [2]	log2 fold change [3]	log2 fold change [4]	log2 fold change [5]	log2 fold change [6]	log2 fold change [7]	log2 fold change [8]	log2 fold change [9]	log2 fold change [10]
MED22 (UniProt Q15528)	-0.089	-0.007	-0.055	0.332	-0.051	-0.043	0.021	0.044	0.12	0.097
IGF2R (UniProt P11717)	-0.015	0.004	-0.008	-0.004	0.061	-0.01	-0.027	-0.008	0.045	0.005
MAPKAPK3 (UniProt Q16644)	0.134	-0.117	0.011	-0.077	0.117	-0.051	-0.023	0.011	0.106	-0.01
MAIP1 (UniProt Q8WWC4)	0.03	0.06	-0.058	0.028	0.002	-0.054	-0.039	-0.04	0.048	0.008
LYN (UniProt P07948)	-0.198	-0.08	0	0.026	-0.287	-0.174	0.13	-0.022	0.009	0.038
MAP4 (UniProt P27816)	0.017	0.019	0.042	-0.029	-0.014	0.016	0.009	-0.029	-0.001	0.031
LUC7L3 (UniProt O95232)	-0.003	0.013	-0.049	-0.007	-0.314 (active)	-0.113	-0.008	-0.048	0.028	-0.003
IL27RA (UniProt Q6UWB1)	0.062	0.014	-0.025	0.063	0.056	-0.097	-0.03	0.065	-0.023	0
KCT2 (UniProt Q8NC54)	0.027	0.042	-0.095	-0.003	0.096	-0.088	-0.008	0.031	0.063	-0.036
LMNB2 (UniProt Q03252)	-0.031	-0.127	-0.02	0.02	0.027	-0.201	-0.085	-0.073	-0.009	0.049
LDLR (UniProt P01130)	0.113	0.003	-0.04	-0.002	0.003	-0.033	0	-0.065	0.01	0.104
LTV1 (UniProt Q96GA3)	-0.09	-0.037	0.151	0.16	0.083	0.145	0.074	0.081	0.109	-0.061
KIF21A isoform 4 (UniProt Q7Z4S6)	0.001	-0.006	0.134	0.094	0.001	0.016	0.109	0.077	0.175	-0.072
IGFBP2 (UniProt P18065)	-0.049	0.223	0.212	-0.032	-0.06	0.134	0.003	-0.148	0.028	-0.053
MFN2 (UniProt O95140)	-0.005	0.045	-0.012	0.02	-0.024	-0.066	0.041	0.058	-0.006	-0.026
KHDC4 (UniProt Q7Z7F0)	-0.139	0.027	-0.15	0.052	0.019	-0.058	-0.058	0.023	0.008	-0.023

Target	log2 fold change [1]	log2 fold change [2]	log2 fold change [3]	log2 fold change [4]	log2 fold change [5]	log2 fold change [6]	log2 fold change [7]	log2 fold change [8]	log2 fold change [9]	log2 fold change [10]
KHDRBS1 (UniProt Q07666)	0.025	0.018	0.027	-0.006	0	0.042	0.248 (active)	-0.009	-0.009	-0.05
KMT2C isoform 3 (UniProt Q8NEZ4)	-0.026	-0.02	-0.084	-0.029	0.009	-0.043	-0.043	-0.046	-0.012	0.035
LSR (UniProt Q86X29)	-0.003	0.023	-0.018	0.012	-0.074	-0.053	-0.023	0.095	0.042	0.031
MED25 isoform 3 (UniProt Q71SY5)	-0.079	0.031	-0.102	-0.042	-0.014	-0.045	0.104	0.036	0.083	-0.111
LMNB1 (UniProt P20700)	0.029	-0.11	-0.173	-0.016	0.007	-0.166	-0.035	-0.095	0.016	0.032
KIF3A (UniProt Q9Y496)	-0.102	-0.073	-0.02	-0.031	0.085	0.013	0.292	0.037	0.003	0.005
IMMT isoform 4 (UniProt Q16891)	-0.012	-0.002	-0.009	-0.033	-0.014	-0.012	-0.055	-0.007	0.012	0.002
MAPRE3 (UniProt Q9UPY8)	-0.029	-0.016	-0.091	-0.067	0.025	-0.031	0.02	-0.016	0.017	0.027
LARP4B (UniProt Q92615)	-0.009	-0.083	0.004	-0.033	-0.025	-0.037	0.273	0.02	0.094	0.032
LUM (UniProt P51884)	0.081	0.29	0.047	-0.145	0.085	-0.071	-0.167	0.014	-0.011	0.283
ILKAP (UniProt Q9H0C8)	-0.057	-0.087	-0.152	0.055	-0.021	-0.155	0.011	0.055	0.061	-0.078
MAP2K3 isoform 3 (UniProt P46734)	0.024	0.017	-0.029	-0.045	-0.025	-0.063	0.058	-0.061	-0.02	0.003
LEMD2 (UniProt Q8NC56)	-0.048	0.004	0.061	0.014	-0.058	-0.126	0.11	0.041	0.023	0.013
L2HGDH (UniProt Q9H9P8)	-0.009	0.091	-0.039	-0.002	-0.017	-0.011	-0.005	0.012	-0.022	0.049
KLC2 (UniProt Q9H0B6)	-0.107	-0.032	-0.095	0.086	-0.017	-0.13	0.001	0.051	0.036	-0.051
